Screening results deposited in PubChem BioAssay by National Center for Advancing Translational Sciences (NCATS).
Most compounds without a hit are left out; they make up all but 19% or so of the library.
HT1080-NT tox: kills 2HG-producing HT-1080-NT fibrosarcoma cells. HT-1080-NT fibrosarcoma viability, CellTiter-Glo ATP luminescence, 48 h. Potency, µM (series often up to 46.1 µM), for inactives: at the highest dose activity, negative = less viability, actives largely listed as cytotoxic. hit rate 1.6% among 360,000. AID 686970;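 note: NT is the 2HG producing partner of a matched IDH1 knockdown line; potency is the fitted concentration of half-maximal effect; 0% = DMSO-treated cells and -100% = media-only wells without cells; nearly all actives have a fitted effect of over 55% in size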
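Read-out is CellTiter-Glo luminescence after 10 minutes at room temperature, following 48 hours' compound treatment of HT-1080-NT cells (750 cells/well, RPMI, 5% FBS, 37 degrees C).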
HT1080 IDH1KD tx: kills HT-1080 cells with IDH1 knockdown; HT-1080 IDH1 knockdown viability, ATP luminescence, 48 h; Potency, µM (titrated, usually from 46.1 µM), inactives show top-dose activity, negative = toxicity, most hits filed as cytotoxic; hit rate 2% among 360,000;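 note: potency is the fitted concentration of half-maximal effect; 0% = DMSO wells and -100% = cell-free medium wells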
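In this qHTS, HT-1080 cells depleted of IDH1 are exposed for 48 h at 37 °C to compound titrations. Toxicity is scored from CellTiter-Glo luminescence, with DMSO as full viability and medium alone as none.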
DT40 TDP1 no CPT: qHTS for Inhibitors of human tyrosyl-DNA phosphodiesterase 1 (TDP1): qHTS in cells in absence of CPT | hit rate 15% among 420,000 | DT40 Tdp1-/- hTDP1 cells, no CPT, ATP luminescence, 48 h | Potency, µM (top dose mostly 46.2 µM), without a hit: at the top dose activity change, negative = growth inhibition, most hits filed as inhibitors | AID 686978, 2013; note: potency is the fitted concentration of half-maximal effect; nearly all actives have a fitted effect of over 55% in size
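Chicken DT40 Tdp1-/- cells stably complemented with human TDP1 were seeded at 400 cells/well with DMSO in place of 20 nM camptothecin. After compound pinning, cells grew at least 48 hr at 37 °C; viability read by CellTiter-Glo luminescence.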
IL-1B inflam inh: inflammasome signaling inhibition, IL-1 beta readout; THP-1 LPS/ATP IL-1B secretion, AlphaLISA, 16 h; active compounds read low; activity change, % at 57.5 µM; hit rate 4.7% among 360,000; AID 743279; in the data active = activity change below about -50%; inconclusive = mostly about -30% to -49%
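THP-1 cells pretreated 1 hr with compounds (up to 57.5 uM final), then stimulated with LPS (250 ng/mL final) plus ATP (1.25 mM final); secreted IL-1B measured by AlphaLISA after 16 hr, decreased signal indicating inhibition.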
TDP1 cell CPT: growth inhibition of DT40 Tdp1-/-;hTDP1 cells with camptothecin (screen for TDP1 inhibitors); chicken DT40 Tdp1-/-;hTDP1 cells + 20 nM CPT, ATP luminescence, 48 h; Potency, µM (titrated, usually from 46.2 µM), without a hit: top-dose activity change, negative = growth inhibition, usual class: inhibitors; hit rate 12% among 420,000; note: potency is the fitted concentration of half-maximal effect; nearly all actives have a fitted effect of over 55% in size
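Cell growth measured by CellTiter-Glo luminescence after a minimum 48 h, 37 C compound exposure with 20 nM CPT in Tdp1-knockout DT40 cells stably expressing hTDP1, seeded 400/well; qHTS titration format.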
Numbers without * were called inactive; ? = inconclusive; / = no result given; ! = not active in a repeat. Unless noted, calls come from the whole dose curve; as a rule, active = well fitted curve in the direction sought with a large enough effect; inconclusive = small, poorly fitted or top-dose-only effect, or another doubt; inactive = no such curve, though single readings can be large; an effect the other way counts as inactive or inconclusive. Unless noted, % is set by controls: 0 for no effect and ±100 for the full control effect.

SMILES | HT1080-NT tox | HT1080 IDH1KD tx | DT40 TDP1 no CPT | IL-1B inflam inh | TDP1 cell CPT
CNC(=S)N1CCN(CCN=Cc2c(O)n(-c3ccc(C)cc3)c(=S)[nH]c2=O)CC1 | -4% | 27% | -7% | -14 | 4%
COC(=O)CC1(CC(=O)OC)C(=O)N(c2ccccc2)C(=O)N(c2ccccc2)C1=O | 3% | 0% | -26% | 16 | 13%
CCN(Cc1ccc(Cl)nc1)/C(=C/[N+](=O)[O-])NC | / | / | -17% | / | 15%
CCNC(=O)NC(=O)C(C)OC(=O)c1c(C)nn(Cc2ccccc2Cl)c1Cl (stereo not drawn) | 0% | -16% | -60% | -21 | ?
O=C(O)[C@@H](O)[C@H](O)C(=O)O | 26% | 14% | -4% | -11 | -26%
CCN(CC)c1ccc(C=C2C(=O)NC(=S)NC2=O)cc1 | ? | ? | 15µM* | -97* | ?
CCN(CC)CCO[C@H]1CC[C@@]2(C)C(=CC[C@@H]3[C@H]2CC[C@]2(C)C(=O)CC[C@H]32)C1 | / | / | 2.4µM* | / | 2.4µM*
CC(=O)OC1CCC2(/C=N/O)C(=CCC3C4CCC(=O)C4(C)CCC32)C1 (stereo not drawn) | -1% | 0% | ? | -4 | -18%
NNC(N)=O | ? | 10% | 2% | 19 | -1%
CC(=O)N1CCCc2cc(S(=O)(=O)N3CCCC(C(=O)N4CCN(c5ccccc5F)CC4)C3)ccc21 (stereo not drawn) | / | / | 5.8µM* | / | 3.7µM*
CN1C(=O)C(C2c3ccccc3C(=O)N2Cc2ccccc2)C(=O)N(C)C1=O (stereo not drawn) | 19% | 17% | 10% | 53 | 4%
C=CCN1C(=O)/C(=C/c2ccc(Br)s2)C(=O)NC1=S | -2% | 2% | 21µM* | -99* | ?
COc1ccccc1N1CCN(Cc2cccc(Br)c2)CC1 | -9% | -3% | ? | 11 | ?
Cc1c2cnn(CC(=O)N3CCC4(CC3)OCCO4)c(=O)c2c(C)n1Cc1ccccc1 | 2% | 3% | ? | 2 | -7%
O=C(Cc1ccccc1)c1ccccn1 | 5% | 17% | ? | 0 | ?
O=[N+]([O-])c1cccc(CN2CCN(Cc3ccc(Cl)cc3)CC2)c1 | -23% | -7% | 16µM* | -21 | ?
CCC(c1nnnn1-c1ccc2c(c1)OCCO2)N1CCC2(CC1)C(=O)NCN2c1ccccc1 (stereo not drawn) | -23% | -21% | 18µM* | -18 | 18µM*
CCCC(=O)OCC[N+](C)(C)C | 22% | 14% | 1% | 15 | 1%
CC(C)CN(CC(C)C)c1ccc(C=C2C(=O)NC(=S)NC2=O)cc1[N+](=O)[O-] | -2% | -9% | 21µM* | -12 | ?
COc1cc2c(ccc3c4cc(OC)c(OC)cc4c[n+](C)c23)cc1O | -25% | ? | 1.2µM* | -20 | 1.3µM*
CC1=NOC2(C)Nc3ncnn3C(c3ccccc3)C12 (stereo not drawn) | 11% | 21% | -1% | -7 | 12%
Cc1ccc(NC(=O)CSc2nc(-c3ccco3)cc(C(F)(F)F)n2)c(C)c1 | / | / | 1.8µM* | / | 1.5µM*
CN(C)c1ccc(/C=C/[N+](=O)[O-])cc1 | ? | 23µM* | 16µM* | -64* | ?
CCCCCc1cc(O)c2c(c1)OC(C)(C)[C@@H]1CCC(C)=C[C@@H]21 | / | / | ? | / | 21µM*
CCC(=NCc1ccco1)c1c(O)n(-c2ccccc2C)c(=O)[nH]c1=O | -1% | -1% | -13% | -13 | -6%
SMILES | HT1080-NT tox | HT1080 IDH1KD tx | DT40 TDP1 no CPT | IL-1B inflam inh | TDP1 cell CPT
C=CCn1c(O)c(C(CC)=NCc2ccc3c(c2)OCO3)c(=O)[nH]c1=O | -24% | -20% | ? | / | ?
COc1cc2c(cc1OC)-c1c(OC)c(OC)cc3c1[C@H](C2)N(C)CC3 | -2% | -5% | 16µM* | -1 | ?
CCOc1ccc2nc(NC(=O)c3cccn(Cc4ccc(Cl)cc4)c3=O)sc2c1 | / | / | 0% | / | 0%
O=[N+]([O-])c1ccc(N2CCCC2)c2ncccc12 | 25% | 6% | 4% | -9 | -10%
CCOC(=O)[C@]12Cc3cc(OC)ccc3[C@H]1N(CC(=O)OC)C(=O)c1ccccc12 | 5% | 5% | -29% | 32 | -17%
COc1ccc(C#Cc2ccc3c(c2)O[C@H](CN(C)S(=O)(=O)c2ccccc2F)[C@H](C)CN([C@H](C)CO)S3(=O)=O)cc1 | 7% | 0% | 21µM* | ? | ?
CC(=O)N1CCc2cc(S(=O)(=O)N3CCN(c4ccc(C)cc4)C(C)C3)ccc21 (stereo not drawn) | / | / | 21µM* | / | 23µM*
Cc1cccc(NC(=O)Oc2ccc(Cl)c3cccnc23)c1 | -5% | -9% | 5.2µM* | 19 | 12µM*
O=C1NC(c2cc3ccccc3nc2Cl)Nc2ccccc21 (stereo not drawn) | -4% | -1% | ? | 11 | 6%
O=C(CSc1nc2ccccc2c(=O)n1-c1ccc(Cl)c(Cl)c1)Nc1ccc2c(c1)CCC2 | 9% | 7% | ? | 8 | ?
COc1ccc(OCC(=O)N2CCN(CCc3ccncc3)CC2)cc1 | / | / | -2% | / | -6%
Cc1[nH]c2ccccc2c1CCNCc1cccnc1 | 11% | 10% | -2% | -5 | 3%
Cc1ccccc1Cn1cccc(C(=O)Nc2cc(Cl)ccc2C#N)c1=O | / | / | -29% | / | -4%
CCCCCC1(C(C)C)C(=O)NC(=S)NC1=O | 12% | 8% | -1% | 44 | -3%
CC(=O)N1CCN(c2ccc(OC[C@H]3CO[C@](Cn4ccnc4)(c4ccc(Cl)cc4Cl)O3)cc2)CC1 | -27% | -18% | 6.3µM* | -23 | 6.3µM*!
C#CCOc1ccc(OC)cc1C(c1c(C)[nH][nH]c1=O)c1c(C)[nH][nH]c1=O | 6% | -1% | ? | -10 | 15%
CC(=O)c1c(O)c(C)c(O)c2c1OC1=Cc3c(c(C)nn3-c3ccccc3)C(=O)C12C (stereo not drawn) | -3% | 1% | 16µM* | 36 | 23µM*
Cc1ccc(S(=O)(=O)N(C)C/N=C(\N)N[N+](=O)[O-])cc1 | 1% | 22% | -15% | 6 | 16%
COc1cccc(NC(=O)C2CCN(c3nnc(C)c4c(C)n(-c5ccccc5)nc34)CC2)c1 | / | / | 23µM* | / | ?
CCC(=O)N1CCN(c2cc3c(cc2F)c(=O)c(C(=O)O)cn3CC)CC1 | ? | 24% | -12% | 6 | -14%
Cc1ccc(NC(=O)N(Cc2ccc3c(c2)OCO3)C2CCN(Cc3ccccc3)CC2)cc1C | / | / | 29µM* | / | ?
CCC(C(N)=O)N1CCCC1=O (stereo not drawn) | / | / | -18% | / | ?
